PubChem BioAssay AID624305 (National Center for Advancing Translational Sciences (NCATS), 2012)
Results filed as inconclusive are left out. Activity calls are given as the source filed them. Calls come from the whole dose curve; as a rule, active = well fitted activation curve with a large enough effect; inconclusive = small, poorly fitted or top-dose-only effect; inactive = no such curve, though single readings can be large or run the other way.

assay: qHTS assay for re-activators of p53 using a Luc reporter: Hit Validation; details: p53-responsive luciferase reporter cells, luminescence, H1299 line expressing heat-sensitive Ala138Val p53; series mostly up to 46.1 µM; activation: at the top concentration; note: nearly all actives have a fitted effect of over 75% in size; for activation: 0% is about no effect
Method in brief: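 H1299 (p53-null) cells stably carrying p53-A138V and a BP100-luciferase reporter, 1000 cells/well, treated 24 h at 37 deg C. Compounds at several concentrations, 1:5 dilution; nocodazole control; luminescence read after 10 min with detection reagent.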
Potency is the fitted concentration of half-maximal effect.

SMILES	activation	Potency
O=C(Nc1cccc(N=Cc2cc(Cl)cc(Br)c2O)c1)c1ccco1	6.77% (inactive)	–
CCc1ccc2[nH]c(=O)c(CN(CCN3CCCC3)C(=O)NC3CCCCC3)cc2c1	4.17% (inactive)	–
CCOc1ccc(/C=N/NC(=O)CN2CCSCC2)cc1	-1.56% (inactive)	–
Cc1ccsc1/C=N/Nc1nc2ccccc2[nH]1	–	1.3 µM (active)
COc1ccc2cc3c(N)nn(C(=O)c4ccc(Cl)c([N+](=O)[O-])c4)c3nc2c1	-10.9% (inactive)	–
O=C(NCc1ccco1)c1noc2c1CCCC2	56.8% (inactive)	–
C1=C(CCNc2ncnc3nc[nH]c23)CCCC1	–	1.64 µM (active)
CN1CC(C(=O)Nc2ccc(F)c(Cl)c2)CC1=O (stereo not drawn)	-4.69% (inactive)	–
CCOCC(=O)Nc1nc2ccc(OCC)cc2s1	–	16.4 µM (active)
O=C(c1cccc(Br)c1)c1coc2ccc(O)cc12	–	23.1 µM (active)
COCCn1c(C)cc(C(=O)COc2ccc(N(C)S(=O)(=O)c3ccc(C)cc3)cc2)c1C	17.2% (inactive)	–
CN(C)c1ccc(/C=N/Nc2nncc3ccccc23)cc1	–	0.366 µM (active)
CCc1cc(C(=O)c2ccc(C)cc2)c(NC(=O)CCl)s1	11.5% (inactive)	–
Cc1cccc(NC(=O)Nc2ccc(C)cc2Br)c1	–	16.4 µM (active)
CC(C)c1ccc(OCC(=O)NC(C)c2ccccc2)cc1 (stereo not drawn)	-14.6% (inactive)	–
CC(/C=N/Nc1nc2ccccc2[nH]1)=C\c1ccccc1	–	0.651 µM (active)
CCOc1ccc(N2C(=O)c3ccccc3NC2(C)CC)cc1 (stereo not drawn)	–	9.2 µM (active)
COc1ccccc1Oc1c(C)oc2c(CN(C)C)c(O)ccc2c1=O	-21.9% (inactive)	–
O=C1c2cccc3cc([N+](=O)[O-])cc(c23)C(=O)N1CCN1CCCC1	147% (inactive)	–

SMILES	activation	Potency
CN(/N=C/c1ccc2c(c1)OCO2)c1ccccc1	–	14.6 µM (active)
Cc1cccc(-c2noc(CCC(=O)N3CCN(c4cc(C)ccc4C)CC3)n2)c1	–	23.1 µM (active)
CCN(CC)C(=O)CNC(=S)N(CCCN1CCOCC1)Cc1cccs1	-10.4% (inactive)	–
COc1cc(NC(=O)CN2C(=O)COc3ccc(S(=O)(=O)N4CCCC4)cc32)cc(OC)c1	-4.69% (inactive)	–
O=c1oc(-c2ccc(O)c(O)c2)cc2cc(O)cc(O)c12	–	11.6 µM (active)
Cc1cc(C(=O)Nc2ccc(Br)cn2)sc1C	–	2.06 µM (active)
CCCCn1c(O)c(N=Nc2ccccc2O)c2ccccc21	8.33% (inactive)	–
CC(=O)OCC(=O)Nc1ccc(N=Nc2ccccc2)cc1	–	0.651 µM (active)
COc1cccc(/C=C2\Oc3ccc(O)cc3C2=O)c1O	-18.8% (inactive)	–
COc1cc(C(C)=O)ccc1Oc1ncnc2c1cnn2-c1ccc(F)cc1	9.9% (inactive)	–
CCOc1ccc2c(c1)C(C)=CC(C)(C)N2S(=O)(=O)c1ccc(NC(C)=O)cc1	38% (inactive)	–
COc1ccc2cnn(CCOc3ccccc3)c(=O)c2c1OC	–	1.03 µM (active)
NC(N)=Nc1nc(C2COc3ccccc3O2)cs1 (stereo not drawn)	–	4.11 µM (active)
Cc1nc(NC(=O)c2csc3ccccc23)sc1C	–	0.82 µM (active)
CSC1=NCCN1C(=O)c1ccc(Br)o1	-91.1% (inactive)	–
CCn1c(=O)c2ccccc2n(Cc2ccccc2C)c1=O	-7.29% (inactive)	–
Nc1nonc1-n1nnc(C(=O)N/N=C/c2cc(Br)ccc2O)c1CSC1=NCCS1	-26.8% [at 9.22 µM] (inactive)	–
Oc1ccccc1-c1cc(-c2ccccc2)n[nH]1	–	3.66 µM (active)
COc1ccnc(CSC(N)=Nc2ccccc2OC)c1	18.8% (inactive)	–
